Measured values reported in PubChem BioAssay AID1259341 (Broad Institute, 2017).
Calls of active or inactive are those of the source.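 The calls were made as follows: active = activity change under -35% in any replicate well, with more than 20 beads read in that well; inactive = the rest.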

Biological target: Caspase recruitment domain-containing protein 9 (Homo sapiens) + E3 ubiquitin-protein ligase TRIM62 (Homo sapiens) (UniProt Q9H257+Q9BVG3)
Assay: disruptors of CARD9-TRIM62 binding, primary screen, cell lysate, HEK293FT lysates, Luminex bead ELISA (AID 1259341);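 also: PE anti-Flag signal of Flag-CARD9 captured by myc-TRIM62 beads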
Details: PE fluorescence, stronger effect = lower value, concentration not given here

Sequence of Caspase recruitment domain-containing protein 9 (Homo sapiens) + E3 ubiquitin-protein ligase TRIM62 (Homo sapiens) (Q9BVG3 whole entry, looked up, the tested form may be a part): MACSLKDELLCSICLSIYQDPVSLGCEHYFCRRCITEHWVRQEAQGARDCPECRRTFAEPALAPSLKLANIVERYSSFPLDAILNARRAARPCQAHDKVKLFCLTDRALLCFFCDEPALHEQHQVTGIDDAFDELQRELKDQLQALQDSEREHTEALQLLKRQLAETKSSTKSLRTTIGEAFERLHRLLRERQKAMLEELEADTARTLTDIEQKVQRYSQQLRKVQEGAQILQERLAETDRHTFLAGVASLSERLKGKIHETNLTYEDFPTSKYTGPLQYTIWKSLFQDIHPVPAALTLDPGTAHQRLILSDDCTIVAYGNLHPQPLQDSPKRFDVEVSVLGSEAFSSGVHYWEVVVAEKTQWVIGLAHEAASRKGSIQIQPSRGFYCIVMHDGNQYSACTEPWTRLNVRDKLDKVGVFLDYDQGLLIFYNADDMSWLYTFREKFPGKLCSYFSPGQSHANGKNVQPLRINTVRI
Sequence of Caspase recruitment domain-containing protein 9 (Homo sapiens) + E3 ubiquitin-protein ligase TRIM62 (Homo sapiens) (Q9H257 whole entry, looked up, the tested form may be a part): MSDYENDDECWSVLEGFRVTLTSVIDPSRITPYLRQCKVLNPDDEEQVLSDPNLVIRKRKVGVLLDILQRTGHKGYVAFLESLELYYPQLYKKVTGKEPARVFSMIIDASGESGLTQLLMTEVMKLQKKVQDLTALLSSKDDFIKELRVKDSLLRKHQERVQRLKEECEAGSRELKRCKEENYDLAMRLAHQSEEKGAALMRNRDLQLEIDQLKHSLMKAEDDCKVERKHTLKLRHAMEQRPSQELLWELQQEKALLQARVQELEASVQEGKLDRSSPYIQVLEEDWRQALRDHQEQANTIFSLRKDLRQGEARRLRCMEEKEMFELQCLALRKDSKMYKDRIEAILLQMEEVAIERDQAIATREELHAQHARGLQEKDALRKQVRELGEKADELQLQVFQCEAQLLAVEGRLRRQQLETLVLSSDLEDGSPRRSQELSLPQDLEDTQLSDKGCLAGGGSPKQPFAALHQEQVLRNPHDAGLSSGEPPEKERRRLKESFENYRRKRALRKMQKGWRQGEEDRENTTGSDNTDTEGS

Activity change, negative = inhibition, inactive:
COc1ccc(CNC(=O)c2nc(Nc3ccc(C)cc3)c3ccccc3n2)cc1 -5.2%, O=C(NCCCN1CCOCC1)c1cc(-c2ccco2)nc2ccccc12 -23.9%, O=C(NCCc1ccco1)c1ccc(OCc2cn3ccccc3n2)cc1 0.111%, Cc1cccc(NC(=O)Cc2coc3ccc4ccccc4c23)n1 -0.738%, N#Cc1c2c(c(NCc3ccco3)n3c1nc1ccccc13)CCC2 5.44%, Cn1nnnc1SCCNCc1ccc(-c2cccc(C(F)(F)F)c2)o1 -0.39%, Cc1sc2ncnc(SCc3ccco3)c2c1C -1.85%, O=C(Nc1ccc2oc(-c3ccncc3)nc2c1)c1ccc2c(c1)OCCO2 -1.89%, Cc1ccc(C)n1Nc1nc(O)cs1 1.72%, O=C(Cn1cncc1-c1ccc([N+](=O)[O-])cc1)Nc1ccccc1F 4.4%, N#Cc1c2ccc(OCC(=O)NCc3ccco3)cc2n2ccccc12 0.334%, C[C@H](CO)N1C[C@H](C)[C@@H](CN(C)CC2CCCCC2)OCCCC[C@H](C)Oc2ccc(NS(=O)(=O)c3ccccc3)cc2C1=O 7.12%, CC1(C)Cc2c(c(N3CCOCC3)nc3sc(C(=O)NCc4ccco4)c(N)c23)CO1 -2.46%, O=S(=O)(Nc1nc2ccc(S(=O)(=O)N3CCCCC3)cc2s1)c1ccccc1 -0.733%, Cc1ccc(C2CC(=O)C3=C(C2)Nc2ccccc2NC3c2cccnc2)cc1 (stereo unspecified) -0.28%, Cc1ccc(Nc2nc(C(=O)Nc3ccc(Cl)cc3)nc3ccccc23)cc1 -19.6%, O=C(Nc1nccs1)c1cc(-c2ccco2)nc2ccccc12 -0.894%, CCc1cc2c(=O)n(Cc3ccco3)c(SC)nc2s1 1.18%, O=C(COC(=O)CCC(=O)c1cccs1)NCc1ccco1 0.961%, O=C(NC1CC1)c1cc(-c2ccco2)nc2ccccc12 -6.41%, c1cn(CCc2noc(C3CCCC3)n2)c(-c2cc3n(n2)CCCNC3)n1 -12.3%, O=C(O)c1ccc2nc(-c3ccco3)c(-c3ccco3)nc2c1 -13.9%, Cc1occc1C(=O)NCc1cccc(CNC(=O)c2ccoc2C)c1 3.25%, COc1ccc(NC(=O)CN(C)C(=O)c2cc(-c3ccco3)nc3ccccc23)cc1 -8.21%, C[C@H](CO)N1C[C@H](C)[C@@H](CN(C)CC2CCCCC2)OCCCC[C@H](C)Oc2ccc(NS(C)(=O)=O)cc2C1=O -25.8%, COC[C@]1(O)CCN(C(=O)CCN(C)S(C)(=O)=O)CC1(C)C -0.387%, CN(c1ccccc1C(=O)NCc1ccco1)S(C)(=O)=O -3.12%, Nc1ccc2ncccc2c1N 1.19%, C=CCNc1ncnc2c1CCN(C(=O)c1ccc(CSC)o1)CC2 2.9%, C[C@H](CO)N1C[C@H](C)[C@H](CN(C)C(=O)C2CCCCC2)OCCCC[C@H](C)Oc2ccc(NS(=O)(=O)c3cccs3)cc2C1=O 6.16%, CCc1nccn1CCC(=O)N1C[C@H](CO)C[C@H](CN2CCCC2)C1 4.55%, O=C(Nc1nccs1)c1cc(-c2ccccn2)nc2c(Cl)cccc12 -0.831%, COCCCNC(=O)C1CCN(c2ccc(N3CCOCC3)nn2)CC1 28.3%, O=C(CCN1CCOCC1)c1ccc2c(c1)OCCO2 10.8%, O=C(Nc1ccc2oc(-c3cccnc3)nc2c1)c1ccc2c(c1)OCCO2 4.18%, O=C1c2ccccc2-c2nc3ccccc3nc21 -4.55%
